# In PubChem BioAssay AID463173 (ICCB-Longwood Screening Facility, Harvard Medical School, 2010):
# Hit rate of the full screen: of about 52,000 compounds, about 4,300 (8.3%) were called active. Only a selection was taken, and actives are over-represented in it overall. Unmarked numbers belong to inactive results. Rule as the data show it: active = survival mostly below about 52% (no sharp cut-off); inactive = mostly above about 56%.
# System: DeltatarO mutant
# Experiment: growth inhibition of S. aureus wild type versus tarO mutant, primary screen, teichoic acid synthesis inhibitors, RN4220, OD600 (AID 463173)
# Conditions: OD600, 18 h, stronger effect = lower value, screened at 18.75 µg/mL (by protocol)
row,Compound,survival
1,O=C(/C=C/c1ccccc1)Nc1ccccc1N1CCN(c2ccccc2)CC1,106%
2,Cc1ccccc1CCNC(=O)C1CCN(c2nc3ccccc3nc2C(F)(F)F)CC1,72%
3,CC(C)COc1ccc(C(=O)Nc2scc(-c3ccc(Br)cc3)c2C(=O)OC(C)C)cc1,53%
4,CCOc1cc(CNC(=O)c2cc(-c3ccc(Cl)s3)nc3ccccc23)ccc1OC,84%
5,CCc1nnc(NC(=O)c2sc3nc4ccc(OC)cc4cc3c2N)s1,77%
6,CCc1ccccc1NC(=O)Cn1c(-c2nonc2N)nc2ccccc21,86%
7,Cc1cc(C)c2nc(N(Cc3cccnc3)C(=O)Cc3ccccc3)sc2c1,79%
8,COc1ccc(-c2nc(Cn3c(SCc4ccc(C)cc4)nc4cccnc43)c(C)o2)cc1OC,113%
9,CCOC(=O)c1c(C)[nH]c(CCC(=O)NCc2cccc(C)c2)c1C,70%
10,CCOC(=O)c1cccc(NC(=O)CCC(=O)N2CC(C)Oc3ccc(C)cc32)c1 (stereo unspecified),51%
11,CCc1ccccc1N1C(=O)CC(N2CCc3ccccc32)C1=O (stereo unspecified),102%
12,Cc1ccccc1CN1C(=O)C2(c3ccccc31)N(c1ccccc1)C(=O)CS2(=O)=O (stereo unspecified),124%
13,CCc1ccc(CNC(=O)CN2C(=O)CCn3nc(-c4cn(C)c5ccccc45)cc32)cc1,81%
14,CCCN1CC=C2C(C#N)=C(N)C(C#N)(C#N)C(c3ccc(F)cc3F)C2C1 (stereo unspecified),77%
15,CC(C)(C)C(=O)Nc1cccc(C(=O)OCc2cc(=O)n3nc(C4CCCCC4)sc3n2)c1,124%
16,Cc1ccc(S(=O)(=O)c2nnn3c2nc(N2CCC(C)CC2)c2cc(Cl)ccc23)cc1C,78%
17,CCOc1ccc2nc(N3CCCC(C(=O)NCCc4ccc(SC)cc4)C3)sc2c1 (stereo unspecified),91%
18,Cc1ccc(-c2csc(=Nc3ccccc3)n2Cc2ccc3c(c2)OCO3)cc1C,112%
19,N#Cc1c(-n2ncnc2-c2ccccc2Cl)sc2c1CCCCC2,26% (active)
20,COc1ccc(C(=O)Nc2ccc(C(=O)OCc3cc(=O)n4nc(C5CC5)sc4n3)cc2)cc1,-1% (active)
21,CCc1nnc(SCc2cccc(Cl)c2)c2cc3sccc3n12,-2% (active)
22,CCn1c(SCc2ccccc2)nnc1-c1cccnc1,75%
23,COc1cccc(C2=CC(c3cc(Br)ccc3F)n3nnnc3N2)c1 (stereo unspecified),-2% (active)

row,Compound,survival
1,COc1ccc(NC(=O)c2cc3c(=O)n(Cc4cccnc4)ccc3nc2C)c(OC)c1,83%
2,COc1ccc(CCNC(=O)CSc2cn(CCNC(=O)c3ccccc3F)c3ccccc23)cc1OC,137%
3,O=C(NCCCN1CCOCC1)C1CC(c2ccccc2O)=NO1 (stereo unspecified),97%
4,CC(C)NS(=O)(=O)c1cccs1,65%
5,CCOC(=O)Cn1nnnc1CN(Cc1cc2c(C)ccc(C)c2[nH]c1=O)C1CCCCC1,88%
6,Cc1ccc(CNC(=O)c2cc3ccc4cccnc4c3[nH]2)cc1,32% (active)
7,CC1=C(C(=O)NCc2cccc(Br)c2)C2(CCCCC2)OC1=O,83%
8,Cc1ccc(NC(=O)C(=O)c2cc(C)n(-c3ccc(F)cc3)c2C)cc1C,89%
9,CCOc1ccccc1N(CC)C(=O)c1cc2c(=O)[nH]c3ccc(C)cc3c2s1,74%
10,O=C(CCC(=O)N1CC2CCCN2c2ccccc21)NCc1ccccc1 (stereo unspecified),74%
11,Cc1ccccc1CNC(=O)c1ccc2nc(C(C)C)oc2c1,83%
12,COc1cccc(-n2c(=O)c3c(C)c(C)sc3n(CC(=O)NCc3ccccc3)c2=O)c1,102%
13,CN(Cc1ccco1)S(=O)(=O)c1nnc(NC(=O)c2ccccc2)s1,23% (active)
14,CCOc1ccc(OCC)c(NC(=O)c2ccc(-c3ccccc3)s2)c1,27% (active)
15,Cc1ccc(C)c(NS(=O)(=O)c2ccc3c4c(cccc24)C(=O)N3)c1,52% (active)
16,C=Cc1ccc(CSc2nnc(C)n3c2cc2occc23)cc1,42% (active)
17,COc1ccc(NC(=O)c2oc3ccccc3c2NC(=O)C23CC4CC(CC(C4)C2)C3)cc1,80%
18,Cc1oc2cc3oc(=O)c(CCC(=O)NCCc4ccccc4F)c(C)c3cc2c1C,94%
19,Cc1ccc(CN2CCC(CNC(=O)Nc3cccc(C)c3C)C2)cc1 (stereo unspecified),112%
20,CN(C)C(=O)c1ccc2c(c1)N(CC(=O)NCc1ccc(F)cc1)C(=O)C1CCCCN21 (stereo unspecified),74%
21,COc1cccc(C(=O)NCC(C)C)c1,81%
22,Cc1cccc(CC(=O)Nc2cccc(-c3nc4cccnc4s3)c2)c1,93%
23,CCCSCCCNC(=O)CN1C(=O)COc2ccc(S(=O)(=O)N3CCCCCC3)cc21,62% (active)

row,Compound,survival
1,CCS(=O)(=O)c1ncc(Cl)c(C(=O)Nc2c(C(=O)Nc3cccc(C)c3)oc3ccccc23)n1,67%
2,CCOc1ccc2nc(NCCNC(=O)C3CCCCC3)c(C#N)cc2c1,106%
3,COc1ccc(C2=C(C)C(=O)N(Cc3ccc(C(=O)NC(C)c4ccccc4)cc3)S2(=O)=O)cc1 (stereo unspecified),91%
4,Cc1ccc(C2C=C(c3ccc(Cl)cc3)Nc3nc(NC(=O)c4ccco4)nn32)cc1 (stereo unspecified),67%
5,Cc1ccc(C)c(NC(=O)C(CC(C)C)N2Cc3ccccc3C2=O)c1 (stereo unspecified),134%
6,Cc1cc(C)n(-c2nc3ccccc3nc2Nc2ccc(Cl)cc2Cl)n1,75%
7,CCc1nnc(NC(=O)CSc2nc3c([nH]c4ccccc43)c(=O)n2-c2ccc(F)cc2)s1,84%
8,COc1ccc(NS(=O)(=O)c2c(C)nc3scc(C)n3c2=O)cc1,90%
9,O=C(NCCC1=CCCCC1)c1ccc2c(c1)N(Cc1ccc(Cl)cc1)C(=O)c1ccccc1S2=O (stereo unspecified),63%
10,CCN(c1ccccc1)S(=O)(=O)c1ccc(NC(=O)c2cc(=O)c3ccc(C)c(C)c3o2)cc1,64%
11,CCc1ccc(NC(=O)C(CC)n2nnc(C(=O)OC)c2C(=O)OC)cc1 (stereo unspecified),-3% (active)
12,COC(=O)c1nnn(-c2ccc(Br)cc2)c1C(=O)OC,79%
13,CC(=O)c1ccc(Oc2nc(C)nc3c2oc2ccccc23)cc1,92%
14,CCOc1ccc(-c2cccc(NS(=O)(=O)c3ccc(Cl)s3)c2)nn1,92%
15,Cc1ccc(Cl)cc1NC(=O)CN1C(=O)CSc2ccc(S(=O)(=O)N3CCCC3)cc21,97%
16,Cn1ncc2nc(SCC(=O)Nc3ccc(Br)cc3F)n(Cc3ccccc3)c(=O)c21,29% (active)
17,CCOc1ccccc1NC(=O)CSc1nnc(CC)c(CC)n1,73%
18,O=C(Cn1ccn(-c2cccc(Cl)c2)c(=O)c1=O)c1ccc(F)cc1,59%
19,CCCCN(C(=O)C1CCC1)c1nnc(-c2ccncc2)s1,96%
20,CCn1c(=O)n(CC)c2cc(N3CCCCC3)c(NC(=O)Nc3cc(C)cc(C)c3)cc21,100%
21,CCCOc1ccc(CNC(=O)Cn2ncn3c(cc4sc(CC)cc43)c2=O)cc1,94%
22,Cc1cc(NC(=O)CCNS(=O)(=O)c2ccc3c(c2)CCCC(=O)N3)ccc1Br,76%
23,Cc1cccc(CSc2ccc(-c3cccs3)nn2)c1,79%

row,Compound,survival
1,COc1ccc(CNC(=O)Cn2c(SCC(=O)Nc3ccc(OC)cc3)nc3ccccc32)cc1,89%
2,COc1cccc(CNCCSc2nnnn2C)c1OCc1ccc(Cl)cc1,62%
3,O=C(/C=C/c1cn(CC(O)CN2CCCCCC2)c2ccccc12)c1ccccc1 (stereo unspecified),49%
4,COc1ccc(-c2cc(C(F)(F)F)n3nc(C)c(-c4ccccc4)c3n2)cc1OC,69% (active)
5,Cc1ccc2c(c1)N(CC(=O)OCC(=O)NCc1ccccc1)C(=O)CO2,81%
6,COc1cc(C2c3c(-c4ccc(C)cc4)n[nH]c3C(=O)N2c2ccc(F)cc2)ccc1O (stereo unspecified),95%
7,COC(=O)c1ccc(Nc2cc(=O)[nH]c(=O)[nH]2)cc1,79%
8,COc1ccc(CNC(=O)CCC(=O)N2CC3CCCN3c3ccccc32)cc1 (stereo unspecified),71%
9,Cc1ccc(OCCCSc2nc(-c3ccc(C(C)(C)C)cc3)nc3cc(=O)[nH]n23)cc1C,58%
10,CCOc1ccccc1CNC(=O)Cn1nc(C)c2nn(-c3ccc(Cl)cc3)c(C)c2c1=O,101%
11,CCOC(=O)c1cc2c(=O)n3ccccc3nc2n(Cc2ccco2)c1=NC(=O)c1ccc(Br)cc1,55%
12,c1ccc(-c2nc(-c3cccnc3)no2)cc1,98%
13,Cc1ccc(NC(=O)Cn2cc(C(=O)C3CC3)c3ccccc32)cc1,148%
14,On1ccc2c(Br)cncc21,94%
15,Clc1cccc(-n2cc(-c3ccccc3)c3c(NC4CCCC4)ncnc32)c1,78%
16,Cc1ccc(NC(=O)CCc2nc(-c3ccccc3F)no2)c(C)c1,93%
17,CCOc1ccc(NC(=O)CSc2ncc3c(n2)-c2ccccc2N(Cc2ccccc2C)S3(=O)=O)cc1,91%
18,Clc1cccc(Nc2ncnc3c2nc2n3CCCCC2)c1,17% (active)
19,COc1ccc(/C=C/C(=O)Nc2ccc3nc(N4CCCCC4)cc(C)c3c2)cc1OC,43% (active)
20,Cc1cccc2nc(-c3cccc(NS(=O)(=O)c4ccccc4)c3)cn12,35% (active)
21,COc1ccc(-n2nc(C(=O)N3CCN(c4ccc(F)cc4)CC3)c3c4ccccc4n(C)c3c2=O)cc1,69%
22,CSc1ccc(CCNc2ncnc3onc(C)c23)cc1,98%
